Assay [1] can be described thus: Nuclear factor erythroid 2-related factor 2/antioxidant responsive element (Nrf2/ARE) small molecule agonists: qHTS cell viability counter screen in human keratinocytes (AID 1919968; active = well fitted curve in the direction sought with a large enough effect in the repeat runs; an effect the other way counts as inactive or inconclusive; also: nearly all actives have a fitted effect of over 55% in size). A digest of the protocol:
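CellTiter-Fluor fluorescence, read 1 h after reagent, gave viability in the same wells as the ARE-luciferase assay. KeratinoSens cells (1,500/well) had 23 h compound exposure at 37 C/5% CO2 following 5 h plating.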
(In qHTS, concentration-response curves come from the screen itself.)

A short description of assay [2]: Nuclear factor erythroid 2-related factor 2/antioxidant responsive element (Nrf2/ARE) small molecule agonists: luciferase reporter gene qHTS assay in human keratinocytes (AID 1919969). Also: nearly all actives have a fitted effect of over 35% in size. Background: In a reporter assay the amount or activity of a reporter protein is the signal.
In assay [3] the target is Gonadotropin-releasing hormone receptor (Homo sapiens) (UniProt P30968). In words: Human gonadotropin-releasing hormone receptor (GnRHR) small molecule agonists, calcium flux assay in GnRHR-HEK293 cells (AID 1920063). Also: nearly all actives have a fitted effect of over 35% in size. A digest of the protocol: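 Agonist mode: compounds at 15 concentrations, in triplicate, went onto calcium dye-loaded GnRHR-HEK293 cells. Intracellular calcium was then followed as 480/540 nm fluorescence at 1 s intervals over 3 min.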
(Calcium flux is commonly read through the fluorescence of an indicator in the cells.)

Assay [4] deals with KiSS-1 receptor (Homo sapiens) (UniProt Q969F8). In words: Human kisspeptin (KISS1R) small molecule agonists, calcium flux assay in KISS1R-HEK293 cells (AID 1920064; active = well fitted curve in the direction sought with a large enough effect in the repeat runs; an effect the other way counts as inactive or inconclusive). A digest of the protocol: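 Agonist mode: intracellular calcium rise tracked at 1 s intervals over 3 min (480/540 nm) immediately after compound addition to dye-loaded KISS1R-HEK293 stable cells. Each compound tested at 15 concentrations in triplicate.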

A short description of assay [5]: G protein-coupled receptor (GPCR) small molecule agonists, calcium flux assay: HEK293 wild type cell line counter screen (AID 1920065). Put shortly: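 Calcium flux counter screen: compound added in agonist mode at 15 concentrations in triplicate to dye-loaded parental HEK293 cells. Fluorescence (480/540) read kinetically for 3 min; ATP served as positive control.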

A short description of assay [6]: p53 small molecule agonists, cell-based qHTS assay with human liver microsomes (AID 1963577).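 Also: p53 response element beta-lactamase reporter cells with liver microsomes plus NADPH.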 A digest of the protocol: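 HLM-supplemented p53RE-bla reporter assay: 16 h compound exposure at 37 C, microsomes and NADPH each 0.5 mg/mL final, read by fluorescence intensity.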
A short description of assay [7]: p53 small molecule agonists, cell-based qHTS assay with rat liver microsomes (AID 1963578). A digest of the protocol: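 Quantitative HTS of the Tox21 10K library: p53RE-bla cells, rat liver microsomes plus NADPH at 0.5 mg/mL final each, 16 h at 37 C, beta-lactamase fluorescence detection.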
Assay [8] is described as follows: p53 small molecule agonists, cell-based qHTS assay with human liver microsomes: qHTS cell viability counter screen (AID 1963579). Also: nearly all actives have a fitted effect of over 45% in size. A digest of the protocol:
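Viability of p53RE-bla cells is measured as CellTiter-Glo luminescence following a 16 h, 37 C incubation with compound, liver microsomes from human donors and NADPH.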

Assay [9] in a line: p53 small molecule agonists, cell-based qHTS assay: qHTS cell viability counter screen (AID 1963581). Also: nearly all actives have a fitted effect of over 45% in size. Put shortly: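 Counter screen read by CellTiter-Glo luminescence (ATP content, 30 min at room temperature), run in the same wells as the beta-lactamase reporter read. HCT-116 p53RE-bla cells saw compounds for 16 h at 37 C.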
Assay [10] in a line: p53 small molecule agonists, cell-based qHTS assay (AID 1963582; active = well fitted activation curve with a large enough effect in the signal ratio in the repeat runs, not every such curve was filed as active; the % refers to the signal ratio). A digest of the protocol:
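Read-out is beta-lactamase FRET fluorescence after 2 h at room temperature with LiveBLAzer B/G substrate. p53 response element-bla cells were treated 16 h at 37 C with compounds in DMSO, added 5 h after seeding.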

Assay [11] concerns the target 5-hydroxytryptamine receptor 2A (Homo sapiens) (UniProt P28223). Briefly: 5-hydroxytryptamine receptor 2A (HTR2A) small molecule antagonists, cell-based qHTS assay (AID 1963586). Also: nearly all actives have a fitted effect of over 45% in size. Also: potency is read from the fitted curve at half-maximal effect. A digest of the protocol: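 CHO cells stably expressing human HTR2A were plated for 18 h at 37 C, then loaded with calcium dye for 1 h. Compounds were preincubated 5 min at room temperature before DOI (4 nM solution) was added. Kinetic fluorescence was read for 3 min.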

Assay [12] shares this target. In words: 5-hydroxytryptamine receptor 2A (HTR2A) small molecule agonists, cell-based qHTS assay (AID 1963587). Also: nearly all actives have a fitted effect of over 30% in size. Put shortly: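 Kinetic calcium-flux fluorescence (2 min, 1 sec intervals) after compound addition in agonist mode. HTR2A-CHO cells were cultured 18 h, then dye-loaded 1 h at 37 C.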
The target in assay [13] is Muscarinic acetylcholine receptor M1 (Homo sapiens) (UniProt P11229). Briefly: Cholinergic receptor muscarinic 1 (CHRM1) small molecule antagonists, cell-based qHTS assay (AID 1963588). Also: nearly all actives have a fitted effect of over 40% in size. A digest of the protocol: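 Compounds were tested at 15 concentrations in three independent runs. Dye-loaded CHRM1-CHO cells were exposed 5 min at room temperature before stimulation by acetylcholine added at 50nM. Intracellular calcium was read kinetically on FDSS for 3 min.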

Assay [14] shares this target. Briefly: Cholinergic receptor muscarinic 1 (CHRM1) small molecule agonists, cell-based qHTS assay (AID 1963589). Also: nearly all actives have a fitted effect of over 35% in size. Put shortly: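 Agonist-mode calcium-flux screen: compounds at 15 concentrations, three independent runs, were pin-transferred onto dye-loaded human CHRM1-CHO cells. Fluorescence was then recorded kinetically every second over minutes.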
Assay [15] can be described thus: cAMP Responsive Elements (CRE) small molecule antagonists, cell-based qHTS assay (AID 1963591; active = well fitted inhibition curve with a large enough effect in the signal ratio in the repeat runs, not every such curve was filed as active; the % refers to the signal ratio). Put shortly: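 Antagonist mode: compounds are added alongside the adenylyl cyclase activator NKH477 (0.25 uM final) to CRE-bla HEK293T cells for 3 h. LiveBLAzer FRET substrate, 2 h at room temperature, reports bla expression.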
Assay [16] deals with Beta-2 adrenergic receptor (Homo sapiens) (UniProt P07550). In words: Adrenergic beta2 receptor (ADRB2) small molecule antagonists, cell-based qHTS assay (AID 1963592). Also: series mostly up to about 92 µM; nearly all actives have a fitted effect of over 50% in size. A digest of the protocol: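 Assay format: CHO-ADRB2 cells, 18-20hr seeding at 37C/5% CO2, then compound plus 1nM isoproterenol agonist mix for 0.5hr RT. Homogeneous time-resolved fluorescence cAMP detection after 1hr, expressed as 665/615 nm ratio.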

The target of assay [17] is D(2) dopamine receptor (Homo sapiens) (UniProt P14416). In words: Dopamine D2 receptor (DRD2) small molecule agonists, cell-based qHTS assay (AID 1963594). Also: nearly all actives have a fitted effect of over 35% in size. Put shortly: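 cAMP accumulation in DRD2-HEK293 cells measured by HTRF after 1 h detection; compounds added 10 min before NKH477 (200nM […]) forskolin-analogue stimulation, 30 min at room temperature, with Ro20-1724 present at 0.1 mM final.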

The target is the same in assay [18]. Briefly: Dopamine D2 receptor (DRD2) small molecule antagonists, cell-based qHTS assay (AID 1963595; active = well fitted inhibition curve with a large enough effect in the signal ratio in the repeat runs, with a control signal flat; the % refers to the signal ratio; also: potency is read from the fitted curve at half-maximal effect). A digest of the protocol: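 Cells were plated and grown for 24 h at 37 °C. Ro20-1724 (0.1 mM final) went in first, then compound for 10 min. NKH477 (200 nM) with quinpirole (12 nM) followed for 30 min at RT, then HTRF detection reagents for 1 h.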
Assay [19] is described as follows: cAMP Responsive Elements (CRE) small molecule agonists, cell-based qHTS assay (AID 1963590). A digest of the protocol: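 Agonist mode: compound added to CRE-bla HEK 293T cells (2,000/well, 18 h after plating) for 3 h at 37 C/5% CO2. Reporter activity detected via FRET beta-lactamase substrate, 2 h room-temperature loading.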
The nature of assay [20]: p53 small molecule agonists, cell-based qHTS assay with rat liver microsomes: qHTS cell viability counter screen (AID 1963580). Also: nearly all actives have a fitted effect of over 45% in size. Put shortly: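 Rat liver microsome (0.5 mg/mL final) and NADPH (0.5 mg/mL final) co-incubation with compounds for 16 h at 37 C on HCT-116 p53RE-bla cells; cytotoxicity taken from intracellular ATP luminescence.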

Values without a mark were called inactive. Results filed as inconclusive are left out. Activity calls are given as the source filed them. Unless noted, calls follow the shape of the full dose curve.

Sequence of Muscarinic acetylcholine receptor M1 (Homo sapiens) (P11229 whole entry, looked up): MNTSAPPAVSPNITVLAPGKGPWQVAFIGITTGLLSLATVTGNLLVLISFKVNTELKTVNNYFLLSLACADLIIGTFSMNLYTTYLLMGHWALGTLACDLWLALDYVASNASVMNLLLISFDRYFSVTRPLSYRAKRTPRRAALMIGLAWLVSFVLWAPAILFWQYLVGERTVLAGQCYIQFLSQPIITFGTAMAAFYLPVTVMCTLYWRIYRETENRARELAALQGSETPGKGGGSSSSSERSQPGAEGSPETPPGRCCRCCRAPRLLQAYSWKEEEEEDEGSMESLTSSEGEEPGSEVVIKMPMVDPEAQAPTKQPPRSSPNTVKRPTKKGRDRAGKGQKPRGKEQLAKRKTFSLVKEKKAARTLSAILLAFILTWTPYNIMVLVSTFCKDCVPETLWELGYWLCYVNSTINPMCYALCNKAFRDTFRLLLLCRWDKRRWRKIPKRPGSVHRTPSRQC
Sequence of D(2) dopamine receptor (Homo sapiens) (P14416 whole entry, looked up): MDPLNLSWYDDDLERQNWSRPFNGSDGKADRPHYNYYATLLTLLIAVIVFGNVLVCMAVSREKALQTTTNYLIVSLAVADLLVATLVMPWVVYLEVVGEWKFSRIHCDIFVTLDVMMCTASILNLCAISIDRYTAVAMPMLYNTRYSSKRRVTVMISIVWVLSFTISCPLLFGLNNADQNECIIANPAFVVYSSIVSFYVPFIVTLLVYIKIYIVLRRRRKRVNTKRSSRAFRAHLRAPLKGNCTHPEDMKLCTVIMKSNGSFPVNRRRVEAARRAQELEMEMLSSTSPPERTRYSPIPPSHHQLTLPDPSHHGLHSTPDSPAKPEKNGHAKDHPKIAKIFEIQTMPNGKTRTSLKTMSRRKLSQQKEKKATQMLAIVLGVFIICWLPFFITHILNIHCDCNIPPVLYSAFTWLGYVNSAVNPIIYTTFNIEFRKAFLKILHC
Sequence of 5-hydroxytryptamine receptor 2A (Homo sapiens) (P28223 whole entry, looked up): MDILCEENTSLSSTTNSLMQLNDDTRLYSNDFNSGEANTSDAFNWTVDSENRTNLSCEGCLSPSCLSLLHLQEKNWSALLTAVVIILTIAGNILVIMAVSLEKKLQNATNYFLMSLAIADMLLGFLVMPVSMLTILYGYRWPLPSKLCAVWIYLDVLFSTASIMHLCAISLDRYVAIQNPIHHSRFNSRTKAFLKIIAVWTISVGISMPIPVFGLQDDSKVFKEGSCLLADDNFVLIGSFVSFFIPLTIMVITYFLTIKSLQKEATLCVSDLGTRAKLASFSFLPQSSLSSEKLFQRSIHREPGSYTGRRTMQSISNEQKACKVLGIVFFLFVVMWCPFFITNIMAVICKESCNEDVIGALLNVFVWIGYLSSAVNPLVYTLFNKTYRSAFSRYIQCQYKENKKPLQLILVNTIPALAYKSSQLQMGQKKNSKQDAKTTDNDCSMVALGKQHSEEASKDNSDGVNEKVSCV
Sequence of Beta-2 adrenergic receptor (Homo sapiens) (P07550 whole entry, looked up): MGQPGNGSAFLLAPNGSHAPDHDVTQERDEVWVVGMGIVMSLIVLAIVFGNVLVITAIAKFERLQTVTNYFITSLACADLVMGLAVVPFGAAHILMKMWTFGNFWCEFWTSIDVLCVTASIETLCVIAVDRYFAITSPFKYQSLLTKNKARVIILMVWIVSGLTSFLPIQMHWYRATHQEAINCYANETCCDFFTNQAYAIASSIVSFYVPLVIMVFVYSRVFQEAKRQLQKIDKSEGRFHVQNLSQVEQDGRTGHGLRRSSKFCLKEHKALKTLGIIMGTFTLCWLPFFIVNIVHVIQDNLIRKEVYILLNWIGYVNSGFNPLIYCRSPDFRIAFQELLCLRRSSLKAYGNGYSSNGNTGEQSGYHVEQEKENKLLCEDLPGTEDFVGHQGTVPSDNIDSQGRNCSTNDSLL
Sequence of KiSS-1 receptor (Homo sapiens) (Q969F8 whole entry, looked up): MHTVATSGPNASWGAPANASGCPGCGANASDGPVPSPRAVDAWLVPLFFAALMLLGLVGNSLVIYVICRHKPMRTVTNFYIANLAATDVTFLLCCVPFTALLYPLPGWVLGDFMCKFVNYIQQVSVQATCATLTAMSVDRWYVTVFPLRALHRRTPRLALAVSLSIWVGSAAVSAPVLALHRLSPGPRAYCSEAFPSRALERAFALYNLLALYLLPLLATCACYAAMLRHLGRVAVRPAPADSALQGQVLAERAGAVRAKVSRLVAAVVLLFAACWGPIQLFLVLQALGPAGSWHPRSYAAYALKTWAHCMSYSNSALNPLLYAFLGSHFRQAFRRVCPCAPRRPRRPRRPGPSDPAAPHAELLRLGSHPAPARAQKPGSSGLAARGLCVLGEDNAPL
Sequence of Gonadotropin-releasing hormone receptor (Homo sapiens) (P30968 whole entry, looked up): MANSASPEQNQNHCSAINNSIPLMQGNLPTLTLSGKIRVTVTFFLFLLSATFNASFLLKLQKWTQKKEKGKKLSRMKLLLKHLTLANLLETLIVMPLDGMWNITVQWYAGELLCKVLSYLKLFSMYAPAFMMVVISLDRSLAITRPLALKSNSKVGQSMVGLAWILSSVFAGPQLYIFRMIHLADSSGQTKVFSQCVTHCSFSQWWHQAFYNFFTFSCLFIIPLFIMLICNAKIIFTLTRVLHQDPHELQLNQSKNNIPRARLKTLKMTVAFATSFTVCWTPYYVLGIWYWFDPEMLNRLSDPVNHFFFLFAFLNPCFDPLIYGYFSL

As for `CC(=O)NCc1c(I)c(NC(C)=O)c(I)c(C(=O)O)c1I`, the Potency result in assay [1], in assay [2], in [3], in assay [4], in [5] and in assay [6] was “inactive” throughout. In addition, the Potency entry in [7], in assay [8], in assay [9], in assay [10], in [11] and in assay [12] was “inactive” each time. Besides, the Potency entry in [13], in [14], in assay [15], in assay [16], in [17] and in assay [18] was “inactive” each time.
Take `ClC(c1ccccc1)(c1ccccc1)c1ccccc1`: the Potency entry in assay [1], in [2], in assay [3], in assay [4], in [5] and in assay [6] was “inactive” throughout. The Potency entry in [7], in [8], in [9], in assay [10], in assay [11] and in assay [12] was “inactive” in each case. Moreover, the Potency result in assay [13], in assay [14], in [19], in assay [15], in [16] and in assay [17] was “inactive” in each case. Moreover, the Potency result in [18] was “inactive”.
Consider `CCOC(=O)c1c(C)n(C)c2ccc(O)cc12`, for which the Potency entry in assay [1], in assay [2], in assay [3], in assay [4], in assay [5] and in assay [6] was “inactive” throughout. Moreover, the Potency result in [7], in assay [8], in [9], in assay [10], in [11] and in [12] was “inactive” in each case. The Potency result in [13], in assay [14], in assay [19], in assay [15], in assay [16] and in assay [17] was “inactive” throughout. The Potency entry in assay [18] is “inactive”.
Regarding `O=C(CCCN1CCC(O)(c2cccc(C(F)(F)F)c2)CC1)c1ccc(F)cc1`, the Potency result in assay [1], in assay [2], in assay [3], in [4], in [5] and in assay [6] was “inactive” each time. Besides, the Potency result in [7], in assay [8], in [9], in assay [10], in [12] and in assay [13] was “inactive” each time. For the same compound, the Potency entry in [14], in assay [19], in [15], in assay [16] and in [17] was “inactive” in each case. Further, the Potency is 365 nM (active) in assay [11] and 4.2 nM (active) in [18].
`COc1ccc(C)cc1`: the Potency entry in assay [1], in assay [2], in assay [3], in assay [4], in assay [5] and in assay [6] was “inactive” each time. Besides, the Potency result in [7], in [8], in assay [20], in [11], in [12] and in assay [13] was “inactive” each time. The Potency result in assay [14], in [19], in assay [15], in assay [16], in [17] and in assay [18] was “inactive” each time.
As to `CCC/C=C/CO`, the Potency result in assay [1], in assay [2], in assay [3], in assay [4], in assay [5] and in assay [6] was “inactive” in each case. The Potency result in assay [7], in assay [8], in assay [9], in [10], in [11] and in [12] was “inactive” throughout. Also, the Potency result in assay [13], in assay [14], in [19], in assay [15], in assay [16] and in assay [17] was “inactive” each time. In assay [18], the Potency entry was “inactive”.
